The results in this text go back to PMC7862700, “An all-to-all approach to the identification of sequence-specific readers for epigenetic DNA modifications on cytosine”.

Common to all, as to assay: DAPPL (digital affinity profiling via proximity ligation, sequencing); 10 mM Tris-HCl pH 7.5, 50 mM NaCl, 1 mM DTT, 4% glycerol, room temperature, 30 min; GST-TFs on glutathione beads, 16-mer random dsDNA library, 0.1% formaldehyde crosslink after washing; high values mean tight binding
In one assay the target is T1, FEV (Homo sapiens, UniProt Q99581 1-238).
T1 sequence: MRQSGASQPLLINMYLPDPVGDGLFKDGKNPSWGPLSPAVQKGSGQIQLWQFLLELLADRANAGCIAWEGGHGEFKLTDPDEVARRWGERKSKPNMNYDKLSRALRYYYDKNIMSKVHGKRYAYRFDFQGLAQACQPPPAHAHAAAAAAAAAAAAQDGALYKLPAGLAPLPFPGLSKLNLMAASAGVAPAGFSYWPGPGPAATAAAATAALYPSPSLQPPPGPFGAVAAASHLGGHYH
The conditions noted are these: protein: recombinant; tags: N-terminal GST; dsDNA, one strand shown. An outline of the steps:
(§1)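 Pools were built from human transcription factors expressed in yeast as GST fusions, captured on glutathione beads and DNA-barcoded, along with a tag-only sample. Incubation with 200 nmole of a 16-mer random double-stranded DNA library lasted 30 min at room temperature in Tris/NaCl/DTT/glycerol buffer, and was followed by washing, 0.1% formaldehyde crosslinking, proximity ligation, PCR amplification and Illumina NextSeq500 sequencing. Binding signal is the quotient of each hexamer's read frequency for a factor and its frequency for the tag-only sample.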

A further assay concerns the target ETV5 (Homo sapiens, UniProt P41161 1-510). The conditions noted are these: protein: recombinant; tags: N-terminal GST; dsDNA, one strand shown. An outline of the steps: as §1
In a further assay the target is HSF1 (Homo sapiens, UniProt Q00613 1-529). The conditions noted are these: protein: recombinant; tags: N-terminal GST; chain copies: 3; dsDNA, one strand shown. A digest of the protocol: as §1
Sequence of HSF1 (Q00613 whole entry): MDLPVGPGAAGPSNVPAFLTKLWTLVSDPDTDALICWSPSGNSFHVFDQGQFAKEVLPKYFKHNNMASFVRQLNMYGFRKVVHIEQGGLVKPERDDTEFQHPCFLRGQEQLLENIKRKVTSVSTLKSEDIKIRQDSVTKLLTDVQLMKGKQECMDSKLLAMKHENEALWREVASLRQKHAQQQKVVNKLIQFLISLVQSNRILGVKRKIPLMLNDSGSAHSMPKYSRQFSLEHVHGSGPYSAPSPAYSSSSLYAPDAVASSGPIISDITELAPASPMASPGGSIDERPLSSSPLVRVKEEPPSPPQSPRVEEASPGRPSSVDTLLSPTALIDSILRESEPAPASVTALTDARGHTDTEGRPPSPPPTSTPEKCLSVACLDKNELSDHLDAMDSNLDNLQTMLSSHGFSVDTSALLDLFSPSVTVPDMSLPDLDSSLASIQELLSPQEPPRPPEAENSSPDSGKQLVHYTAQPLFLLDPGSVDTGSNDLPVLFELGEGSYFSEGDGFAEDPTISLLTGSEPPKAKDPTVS
The target of a further assay is T2, SPIC (Homo sapiens, UniProt Q8N5J4 1-248).
T2 sequence: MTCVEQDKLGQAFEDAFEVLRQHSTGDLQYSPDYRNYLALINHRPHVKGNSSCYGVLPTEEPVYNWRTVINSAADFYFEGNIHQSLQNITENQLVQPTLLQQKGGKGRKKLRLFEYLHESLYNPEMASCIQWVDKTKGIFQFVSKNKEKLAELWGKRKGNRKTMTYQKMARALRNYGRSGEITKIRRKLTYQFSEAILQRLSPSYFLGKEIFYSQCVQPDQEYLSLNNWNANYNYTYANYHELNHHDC
To be noted: protein: recombinant; tags: N-terminal GST; dsDNA, one strand shown. An outline of the steps:
as §1

For the next assay, the target named is ELF4 (Homo sapiens, UniProt Q99607 1-663). The conditions noted are these: protein: recombinant; tags: N-terminal GST; dsDNA, one strand shown. An outline of the steps:
as §1

The target of another assay is T3, ELK4 (Homo sapiens, UniProt P28324-2 1-405).
T3 sequence: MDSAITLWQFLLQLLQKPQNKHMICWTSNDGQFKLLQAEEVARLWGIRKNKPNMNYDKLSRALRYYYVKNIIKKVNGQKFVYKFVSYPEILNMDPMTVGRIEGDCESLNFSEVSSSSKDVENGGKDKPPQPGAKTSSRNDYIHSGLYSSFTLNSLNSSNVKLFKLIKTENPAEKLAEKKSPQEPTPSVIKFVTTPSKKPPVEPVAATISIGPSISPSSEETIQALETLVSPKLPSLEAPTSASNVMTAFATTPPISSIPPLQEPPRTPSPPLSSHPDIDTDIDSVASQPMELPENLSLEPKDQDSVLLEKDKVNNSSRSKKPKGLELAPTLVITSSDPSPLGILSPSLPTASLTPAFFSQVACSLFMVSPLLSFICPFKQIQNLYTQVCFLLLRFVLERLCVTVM
To be noted: protein: recombinant; tags: N-terminal GST; dsDNA, one strand shown. A digest of the protocol:
as §1

For the next assay, the target named is T4, ETV2 (Homo sapiens, UniProt O00321 1-342).
T4 sequence: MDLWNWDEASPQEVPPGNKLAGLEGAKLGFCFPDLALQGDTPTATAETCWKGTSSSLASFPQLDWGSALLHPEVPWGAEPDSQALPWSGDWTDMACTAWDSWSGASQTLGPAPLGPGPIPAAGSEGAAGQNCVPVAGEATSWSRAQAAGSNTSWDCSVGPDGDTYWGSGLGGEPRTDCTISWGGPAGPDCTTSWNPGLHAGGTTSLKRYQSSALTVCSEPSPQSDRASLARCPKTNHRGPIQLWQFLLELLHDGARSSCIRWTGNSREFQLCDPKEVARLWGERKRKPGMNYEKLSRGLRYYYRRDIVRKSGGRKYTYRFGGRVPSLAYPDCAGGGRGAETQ
To be noted: protein: recombinant; tags: N-terminal GST; dsDNA, one strand shown. An outline of the steps:
as §1

The target in another assay is T5, ELF3 (Homo sapiens, UniProt P78545 1-371).
T5 sequence: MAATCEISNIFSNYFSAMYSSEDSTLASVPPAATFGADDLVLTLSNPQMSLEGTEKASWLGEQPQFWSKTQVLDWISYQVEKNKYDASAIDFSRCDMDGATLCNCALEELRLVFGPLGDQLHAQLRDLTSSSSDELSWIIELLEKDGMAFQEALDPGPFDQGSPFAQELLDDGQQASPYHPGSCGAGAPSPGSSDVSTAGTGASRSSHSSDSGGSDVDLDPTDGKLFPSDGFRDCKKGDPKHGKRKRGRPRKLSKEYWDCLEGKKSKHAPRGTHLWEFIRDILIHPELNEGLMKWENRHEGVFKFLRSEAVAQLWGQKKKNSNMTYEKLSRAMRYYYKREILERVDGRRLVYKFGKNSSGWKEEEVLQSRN
The conditions noted are these: protein: recombinant; tags: N-terminal GST; dsDNA, one strand shown. A digest of the protocol: as §1

Another assay has as its target CRX (Homo sapiens, UniProt O43186 1-299). The conditions noted are these: protein: recombinant; tags: N-terminal GST; dsDNA, one strand shown. A digest of the protocol: as §1
The next assay has as its target ETV1 (Homo sapiens, UniProt P50549 1-477). To be noted: protein: recombinant; tags: N-terminal GST; dsDNA, one strand shown. An outline of the steps: as §1

Sequence of ETV1 (P50549 whole entry): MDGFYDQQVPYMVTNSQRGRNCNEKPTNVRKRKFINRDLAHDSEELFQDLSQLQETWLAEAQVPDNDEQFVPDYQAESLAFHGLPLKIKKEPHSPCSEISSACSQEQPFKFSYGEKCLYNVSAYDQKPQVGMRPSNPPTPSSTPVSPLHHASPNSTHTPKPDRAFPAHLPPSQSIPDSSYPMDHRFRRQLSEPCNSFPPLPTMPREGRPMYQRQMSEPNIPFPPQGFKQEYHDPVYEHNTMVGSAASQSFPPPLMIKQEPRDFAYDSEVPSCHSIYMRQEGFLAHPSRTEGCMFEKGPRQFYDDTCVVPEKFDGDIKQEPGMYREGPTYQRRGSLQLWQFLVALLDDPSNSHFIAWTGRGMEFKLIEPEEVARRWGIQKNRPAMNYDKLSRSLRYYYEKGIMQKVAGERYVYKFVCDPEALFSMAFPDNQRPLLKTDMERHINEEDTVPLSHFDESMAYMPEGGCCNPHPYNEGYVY
Sequence of ELF4 (Q99607 whole entry): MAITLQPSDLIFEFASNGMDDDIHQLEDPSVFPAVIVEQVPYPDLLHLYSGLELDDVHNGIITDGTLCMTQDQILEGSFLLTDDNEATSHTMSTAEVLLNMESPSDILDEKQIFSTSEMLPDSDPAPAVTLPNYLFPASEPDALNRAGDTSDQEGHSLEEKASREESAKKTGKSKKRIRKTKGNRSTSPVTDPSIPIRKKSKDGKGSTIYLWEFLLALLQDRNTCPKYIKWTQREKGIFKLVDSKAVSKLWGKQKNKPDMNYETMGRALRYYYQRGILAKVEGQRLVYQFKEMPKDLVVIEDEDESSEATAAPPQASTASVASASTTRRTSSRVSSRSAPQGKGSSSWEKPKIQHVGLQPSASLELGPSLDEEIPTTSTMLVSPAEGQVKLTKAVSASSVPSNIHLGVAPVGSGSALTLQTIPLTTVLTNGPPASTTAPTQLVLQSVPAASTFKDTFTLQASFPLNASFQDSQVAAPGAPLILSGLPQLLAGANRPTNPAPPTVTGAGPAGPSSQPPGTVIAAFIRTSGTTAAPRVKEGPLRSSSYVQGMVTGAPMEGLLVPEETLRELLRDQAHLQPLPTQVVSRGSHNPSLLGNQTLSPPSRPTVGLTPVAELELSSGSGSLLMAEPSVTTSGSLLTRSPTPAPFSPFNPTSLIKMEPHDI
Sequence of ETV5 (P41161 whole entry): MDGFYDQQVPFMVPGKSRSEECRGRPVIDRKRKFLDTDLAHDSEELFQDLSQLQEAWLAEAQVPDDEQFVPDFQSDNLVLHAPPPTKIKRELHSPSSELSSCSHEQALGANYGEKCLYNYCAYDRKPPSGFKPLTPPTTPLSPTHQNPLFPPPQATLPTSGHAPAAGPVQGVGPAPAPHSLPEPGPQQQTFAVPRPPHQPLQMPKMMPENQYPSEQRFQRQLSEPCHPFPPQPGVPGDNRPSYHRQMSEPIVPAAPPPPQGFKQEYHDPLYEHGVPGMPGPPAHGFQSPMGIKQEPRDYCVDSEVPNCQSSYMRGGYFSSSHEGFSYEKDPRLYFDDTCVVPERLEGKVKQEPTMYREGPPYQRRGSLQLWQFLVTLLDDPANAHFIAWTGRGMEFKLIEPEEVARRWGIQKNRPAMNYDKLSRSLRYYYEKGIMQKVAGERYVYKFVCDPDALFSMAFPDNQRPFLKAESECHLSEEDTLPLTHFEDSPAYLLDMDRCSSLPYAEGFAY
Sequence of CRX (O43186 whole entry): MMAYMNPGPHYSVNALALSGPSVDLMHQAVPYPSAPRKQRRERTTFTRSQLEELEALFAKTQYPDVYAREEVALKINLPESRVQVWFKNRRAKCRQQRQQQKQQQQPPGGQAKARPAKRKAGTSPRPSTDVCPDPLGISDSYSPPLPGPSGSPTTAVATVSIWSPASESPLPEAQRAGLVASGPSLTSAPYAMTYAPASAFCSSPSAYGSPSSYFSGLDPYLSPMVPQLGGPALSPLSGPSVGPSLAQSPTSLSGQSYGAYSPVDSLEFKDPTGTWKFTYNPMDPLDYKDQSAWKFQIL

TTATAT: the binding signal was 1.33 fold enrichment (6-mer frequency, TF over GST control) with FEV; 1.26 fold enrichment (6-mer frequency, TF over GST control) in the assay with ETV5; 1.76 fold enrichment (6-mer frequency, TF over GST control) with HSF1; 1.44 fold enrichment (6-mer frequency, TF over GST control) with SPIC; 1.34 fold enrichment (6-mer frequency, TF over GST control) with ELF4; 1.45 fold enrichment (6-mer frequency, TF over GST control) with ELK4. Besides, the binding signal with ETV2 is 1.46 fold enrichment (6-mer frequency, TF over GST control); with ELF3 it was 1.44 fold enrichment (6-mer frequency, TF over GST control); with CRX, 2.47 fold enrichment (6-mer frequency, TF over GST control); with ETV1, 1.34 fold enrichment (6-mer frequency, TF over GST control).

Turning to CGACAA, the binding signal with FEV is 1.3 fold enrichment (6-mer frequency, TF over GST control); with ETV5 it was 1.24 fold enrichment (6-mer frequency, TF over GST control); in the assay with HSF1 it was 1.12 fold enrichment (6-mer frequency, TF over GST control); with SPIC, 1.15 fold enrichment (6-mer frequency, TF over GST control); with ELF4 it was 1.18 fold enrichment (6-mer frequency, TF over GST control); in the assay with ELK4 it was 1.13 fold enrichment (6-mer frequency, TF over GST control). Further, the binding signal with ETV2 was 1.08 fold enrichment (6-mer frequency, TF over GST control); with ELF3 it was 1.17 fold enrichment (6-mer frequency, TF over GST control); with CRX it was 1.03 fold enrichment (6-mer frequency, TF over GST control); in the assay with ETV1, 1.18 fold enrichment (6-mer frequency, TF over GST control).

On to CTTTAT, for which the binding signal is 1.17 fold enrichment (6-mer frequency, TF over GST control) with FEV; 1.21 fold enrichment (6-mer frequency, TF over GST control) in the assay with ETV5; 1.23 fold enrichment (6-mer frequency, TF over GST control) with HSF1; 1.21 fold enrichment (6-mer frequency, TF over GST control) with SPIC; 1.19 fold enrichment (6-mer frequency, TF over GST control) in the assay with ELF4; 1.29 fold enrichment (6-mer frequency, TF over GST control) in the assay with ELK4. The binding signal is 1.29 fold enrichment (6-mer frequency, TF over GST control) with ETV2; 1.21 fold enrichment (6-mer frequency, TF over GST control) with ELF3; 1.65 fold enrichment (6-mer frequency, TF over GST control) in the assay with CRX; 1.22 fold enrichment (6-mer frequency, TF over GST control) in the assay with ETV1.

Regarding CGCTTT, the binding signal with FEV is 1.18 fold enrichment (6-mer frequency, TF over GST control); with ETV5, 1.21 fold enrichment (6-mer frequency, TF over GST control); in the assay with HSF1, 1.11 fold enrichment (6-mer frequency, TF over GST control); with SPIC, 1.17 fold enrichment (6-mer frequency, TF over GST control); with ELF4, 1.31 fold enrichment (6-mer frequency, TF over GST control); with ELK4 it was 1.17 fold enrichment (6-mer frequency, TF over GST control). Besides, the binding signal was 1.09 fold enrichment (6-mer frequency, TF over GST control) with ETV2; 1.22 fold enrichment (6-mer frequency, TF over GST control) with ELF3; 1.37 fold enrichment (6-mer frequency, TF over GST control) with CRX; 1.4 fold enrichment (6-mer frequency, TF over GST control) with ETV1.

AATGCT: the binding signal with FEV is 1.2 fold enrichment (6-mer frequency, TF over GST control); with ETV5, 1.27 fold enrichment (6-mer frequency, TF over GST control); with HSF1 it was 1.29 fold enrichment (6-mer frequency, TF over GST control); with SPIC it was 1.24 fold enrichment (6-mer frequency, TF over GST control); with ELF4, 1.25 fold enrichment (6-mer frequency, TF over GST control); with ELK4, 1.3 fold enrichment (6-mer frequency, TF over GST control). Further, the binding signal was 1.3 fold enrichment (6-mer frequency, TF over GST control) with ETV2; 1.21 fold enrichment (6-mer frequency, TF over GST control) in the assay with ELF3; 1.26 fold enrichment (6-mer frequency, TF over GST control) with CRX; 1.24 fold enrichment (6-mer frequency, TF over GST control) with ETV1.

Take AATAGC: the binding signal was 1.18 fold enrichment (6-mer frequency, TF over GST control) with FEV; 1.19 fold enrichment (6-mer frequency, TF over GST control) in the assay with ETV5; 1.07 fold enrichment (6-mer frequency, TF over GST control) in the assay with HSF1; 1.01 fold enrichment (6-mer frequency, TF over GST control) with SPIC; 1.15 fold enrichment (6-mer frequency, TF over GST control) with ELF4; 1.19 fold enrichment (6-mer frequency, TF over GST control) in the assay with ELK4. Moreover, the binding signal with ETV2 was 1.17 fold enrichment (6-mer frequency, TF over GST control); with ELF3, 1.23 fold enrichment (6-mer frequency, TF over GST control); in the assay with CRX it was 1.15 fold enrichment (6-mer frequency, TF over GST control); in the assay with ETV1, 1.13 fold enrichment (6-mer frequency, TF over GST control).

For the sequence CCTATC, the binding signal is 1.16 fold enrichment (6-mer frequency, TF over GST control) with FEV; 1.14 fold enrichment (6-mer frequency, TF over GST control) with ETV5; 1.06 fold enrichment (6-mer frequency, TF over GST control) with HSF1; 1.1 fold enrichment (6-mer frequency, TF over GST control) with SPIC; 1.16 fold enrichment (6-mer frequency, TF over GST control) in the assay with ELF4; 1.14 fold enrichment (6-mer frequency, TF over GST control) in the assay with ELK4. Also, the binding signal was 1.08 fold enrichment (6-mer frequency, TF over GST control) in the assay with ETV2; 1.23 fold enrichment (6-mer frequency, TF over GST control) with ELF3; 1.15 fold enrichment (6-mer frequency, TF over GST control) with CRX; 1.16 fold enrichment (6-mer frequency, TF over GST control) with ETV1.
